Source: ChEMBL document CHEMBL3988442, “University of Dundee, Small-Polar-MMV Screening Library” (2021)
Hit rate of the full screen: of about 69,000 compounds, about 950 (1.4%) showed an effect of 50% or more. The entries come from a sample that favours strong results as a whole.

system: Mycobacterium tuberculosis; experiment: Cornell M. t heat shock assay; format: functional, organism-based; parameters: dose or concentration left out as unconfirmed; also: in the data most compounds retested in dose-response had high values

First: COCC1Cn2nnc(-c3cnn(C)c3)c2CN1Cc1ccoc1.O=C(O)C(F)(F)F (stereo not given)
Second: CC[C@@H]1N(Cc2ccoc2)CCC[C@]12CCC(=O)N2CCOC.O=C(O)C(F)(F)F
The “Percent Effect” value of the first is higher: 5.008% for the first, -21.47% for the second.

Compared with `O=C(O)CCC(=O)Nc1nn(Cc2ccccc2Cl)cc1Cl`, `O=C(NCCCNc1ccc(C(F)(F)F)cn1)c1ccccc1` is higher in “Percent Effect” value: 2.15% for the first, 26.28% for the second.

Going from `Cc1ccc(N2CCO[C@H]3CN(CC4CC4)C[C@H]32)nn1.O=C(O)C(F)(F)F.O=C(O)C(F)(F)F` to `O=C(O)C(F)(F)F.O=C(O)C(F)(F)F.O=C1CO[C@@H]2CN(CC3CCOCC3)C[C@H]2N1Cc1ccncc1`, the “Percent Effect” value rises from -7.487% to -5.107%.

Compared with `COc1cc(N2CC[C@@H](O)[C@@H]2Cc2cccnc2)ncn1.O=C(O)C(F)(F)F`, `COc1cc(N2CCC3(CCN(Cc4nccs4)CC3)C2)ncn1.O=C(O)C(F)(F)F` is higher in “Percent Effect” value: 0.6687% for the first, 24.13% for the second.

Compared with `CCCN(CC(=O)N1CCNCC1)C(=O)c1cccc(Cl)c1.O=C(O)C(F)(F)F`, `O=C(O)C(F)(F)F.O=C(c1ccc(F)cc1)N1CCC2(CCCN2CC2CC2)CC1` is lower in “Percent Effect” value: 0.5334% for the first, -17.36% for the second.

First: CCOc1ccccc1OCCN(C)Cc1nccn1C
Second: CN(CCCOc1ccccc1)Cc1nccn1C
The “Percent Effect” value of the first is lower: -26.9% for the first, -13.65% for the second.

Compared with `Cc1ccc(OCCN(C)Cc2nccn2C)c(C)c1`, `COc1nc2cc(C)ccc2cc1CN(C)Cc1cc(C)[nH]n1.O=C(O)CC(O)(CC(=O)O)C(=O)O` is lower in “Percent Effect” value: 55.39% for the first, -1.641% for the second.

Going from `O=C(C1CCCc2[nH]ncc21)N1CCCC2(C1)OCCO2` (stereo not given) to `O=C(O)C(F)(F)F.O=C1N(CC2CC2)CCC12CCCN(c1ncc(F)cn1)C2` (stereo not given), the “Percent Effect” value rises from 10.11% to 23.17%.

First: CN(C)C(c1ccccn1)[C@H]1CC[C@H](CNC(=O)C2CCCC2)CC1 (stereo not given in full)
Second: CS(=O)(=O)N1CCC2(CC1)CC(NCC1CC1)c1ccccc12.O=C(O)C(F)(F)F (stereo not given)
The “Percent Effect” value of the first is higher: 5.9375% for the first, 1.272% for the second.

First: N#Cc1ccc(C(=O)N2CC[C@H]3[C@H]2CCN3CC2CCOCC2)cc1.O=C(O)C(F)(F)F
Second: COCC(=O)NC1CC2(CCN(CC3CC3)CC2)Oc2ccccc21.O=C(O)C(F)(F)F (stereo not given)
The “Percent Effect” value of the first is lower: -36.11% for the first, -26.45% for the second.

Compared with `N#CC1(C(=O)NCCCNc2ccc(C(F)(F)F)cn2)CCCC1`, `N#Cc1ccc(C(=O)NCCCNc2ccc(C(F)(F)F)cn2)cc1` is lower in “Percent Effect” value: 102.8% for the first, 28.89% for the second.

Compared with `O=C(NCCCNc1ccc(C(F)(F)F)cn1)c1ccc(F)cc1`, `N#Cc1ccc(NCCNc2ccc(C(F)(F)F)cn2)nc1` is higher in “Percent Effect” value: 26.36% for the first, 51.52% for the second.

Going from `Cc1cc(NCCNc2ccc(C#N)cn2)nc(C)n1` to `Cc1cccc(Nc2cc(C)nc(C3CCCCN3CC(N)=O)n2)n1` (stereo not given), the “Percent Effect” value rises from -18.17% to -15.32%.

First: O=C(O)C(F)(F)F.O=C1CC(c2ccccc2)C2(CCN(Cc3nccs3)CC2)N1 (stereo not given)
Second: Cn1cc(N2CCC3(CCN(Cc4nccs4)C3)C2=O)cn1.O=C(O)C(F)(F)F (stereo not given)
The “Percent Effect” value of the first is lower: -1.259% for the first, -0.6336% for the second.

First: CC(=O)N1CCC2(CC1)CNc1c(F)cccc12.Cl
Second: Cn1cc(CNC2CC3(CCN(S(C)(=O)=O)CC3)c3ccccc32)cn1.O=C(O)C(F)(F)F (stereo not given)
The “Percent Effect” value of the first is lower: 12.35% for the first, 36.25% for the second.

Compared with `Cc1cc2c(c(-c3c[nH]c(C)n3)c1)OC(CN)C2` (stereo not given), `Cc1nc(-c2cc(Cl)cc3c2OC(CN)C3)c[nH]1` (stereo not given) is higher in “Percent Effect” value: 1.503% for the first, 52.4% for the second.

First: Cc1nc(-c2cc(Cl)c3c(c2)CC(CN)O3)c[nH]1 (stereo not given)
Second: Cc1cc(Nc2nc(C)cs2)nc(C2CCCCN2CCO)n1 (stereo not given)
The “Percent Effect” value of the first is lower: 42.51% for the first, 103.2% for the second.

Compared with `Cc1cc(C(F)(F)F)n2nc(C3CCCN3C3CCSCC3)cc2n1.O=C(O)CC(O)(CC(=O)O)C(=O)O` (stereo not given), `CN1CC[C@H]2[C@H](C[C@@H](CN3CCCC3)N2c2nccs2)C1.O=C(O)C(F)(F)F.O=C(O)C(F)(F)F.O=C(O)C(F)(F)F` is higher in “Percent Effect” value: -13.15% for the first, 17.76% for the second.

Compared with `Cc1cccc(CN2C[C@H](OCc3csc(C)n3)[C@H]3COC[C@H]32)n1.O=C(O)C(F)(F)F.O=C(O)C(F)(F)F`, `Cc1cccc(CN2C[C@@H]3COC[C@]3(COc3cccnc3)C2)n1.O=C(O)C(F)(F)F.O=C(O)C(F)(F)F.O=C(O)C(F)(F)F` is higher in “Percent Effect” value: -14.33% for the first, -8.53% for the second.

First: CC(C)Cc1ccc(C(=O)Cn2cnnc2[S+](C)[O-])cc1 (stereo not given)
Second: CC(C)Oc1ccc(C(=O)Cn2cnnc2[S+](C)[O-])cc1 (stereo not given)
The “Percent Effect” value of the first is higher: 59.76% for the first, 17.53% for the second.

Going from `C[S+]([O-])c1nncn1CC(=O)c1ccc(Br)cc1` (stereo not given) to `Cc1ccc(CN2CCC3(C2)C(=O)N(CC(N)=O)c2ccccc23)s1` (stereo not given), the “Percent Effect” value falls from 11.9% to -35.1%.

First: CC(=O)N1CCN(c2ccc3ccc(C(=O)NC4CCCC4)cn23)CC1
Second: CN(C)C(=O)N1CCN(c2ccc3ccc(C(=O)NC4CC4)cn23)CC1
The “Percent Effect” value of the first is higher: 69.47% for the first, -6.605% for the second.

First: CC(C)N1CCN(c2ccc3ccc(C(=O)NC4CCCC4)cn23)CC1.O=C(O)C(F)(F)F
Second: CS(=O)(=O)N1CCN(c2ccc3ccc(C(=O)NC4CC4)cn23)CC1
The “Percent Effect” value of the first is higher: 67.57% for the first, 20.39% for the second.

Going from `COCCN1CCN(c2ccc3ccc(C(=O)NC4CC4)cn23)CC1` to `O=C(NC1CC1)c1ccc2ccc(N3CCN(CC4CC4)CC3)n2c1`, the “Percent Effect” value rises from -14.38% to 38.85%.

Compared with `CN(C)C(=O)[C@H]1C[C@@H]2CCN(C3CCOCC3)C[C@@H]2O1.O=C(O)C(F)(F)F`, `CNC(=O)[C@H]1C[C@@H]2CCN(Cc3ccncc3)C[C@H]2O1.O=C(O)C(F)(F)F.O=C(O)C(F)(F)F` is lower in “Percent Effect” value: 2.005% for the first, -3.411% for the second.

Compared with `CN(C)c1ncnc2c1CCN(CC1CCOC1)CC2.O=C(O)C(F)(F)F` (stereo not given), `O=C(O)C(F)(F)F.O=C(c1cocn1)N1C[C@H]2CCC[C@@]2(COc2ccccn2)C1` is higher in “Percent Effect” value: -1.073% for the first, 21.2% for the second.

Going from `Cc1cccc(N2CC[C@@H]3CN(C(=O)c4ccco4)CCO[C@@H]3C2)n1.O=C(O)C(F)(F)F` to `Cn1cccc1C(=O)N1CCO[C@@H]2CN(Cc3nccs3)C[C@@H]2C1.O=C(O)C(F)(F)F`, the “Percent Effect” value falls from 6.087% to -1.358%.

Compared with `CCCOC1CCCN(c2ccnc(C(=O)NCc3ccco3)c2)C1` (stereo not given), `O=C(NCc1ccco1)c1cc(N2CC[C@@H](O)C2)ccn1` is lower in “Percent Effect” value: 56.57% for the first, 1.104% for the second.

Compared with `CN(C)[C@H]1CCN(c2ccnc(C(=O)NCc3ccco3)c2)C1`, `CS(=O)(=O)N1CCC2(CC1)CC(NCc1ccco1)c1ccccc12.O=C(O)C(F)(F)F` (stereo not given) is higher in “Percent Effect” value: 19.62% for the first, 55% for the second.

Going from `Cc1ccc(CN2CCC3(C2)C(=O)N(CC(C)C)c2ccccc23)s1` (stereo not given) to `CC(C)CN1C(=O)C2(CCN(Cc3ccc(F)cc3)C2)c2ccccc21` (stereo not given), the “Percent Effect” value falls from 104.8% to 17.34%.

Going from `Cc1ccc(CN2CCC3(CC2)C(=O)Nc2ccccc23)s1.O=C(O)C(F)(F)F` to `Cc1ccc(CN2CCC3(CC2)C(=O)N(C)c2ccccc23)s1.O=C(O)C(F)(F)F`, the “Percent Effect” value rises from 0.7618% to 67.96%.

First: Cc1ccc(CN2CCC3(C2)C(=O)N(CC2CC2)c2ccccc23)s1.O=C(O)C(F)(F)F (stereo not given)
Second: Cc1cnnn1Cc1ncn2c1CN(Cc1cccs1)CCC2.O=C(O)C(F)(F)F
The “Percent Effect” value of the first is higher: 22.05% for the first, 1.772% for the second.

Going from `Cc1csc(Nc2cc(C3CCCCN3C)nc(C)n2)n1` (stereo not given) to `Cc1nc(C)n(CC2CCCN2CC(=O)Nc2cc(C(C)C)no2)n1` (stereo not given), the “Percent Effect” value falls from -8.179% to -40.94%.

Compared with `O=C(O)C(F)(F)F.O=C(O)C(F)(F)F.O=C1[C@H]2CN(Cc3ccoc3)C[C@H]2CN1CCN1CCCC1`, `COc1ccc(C[C@H]2CN(C(=O)c3ccc(C)nc3)CC[C@@H]2OC)cc1.O=C(O)C(F)(F)F` is higher in “Percent Effect” value: -10.49% for the first, -2.913% for the second.

Going from `O=C(c1cocn1)N1C[C@@H]2COC[C@]2(COc2cccnc2)C1` to `O=C(c1ncccn1)N1C[C@@H]2COC[C@]2(COc2cccnc2)C1`, the “Percent Effect” value falls from 75.2% to 26.01%.

Going from `O=C(C1=CCCC1)N1C[C@@H]2COC[C@]2(COc2cccnc2)C1` to `Cc1cnn(CC2CCCN2CC(=O)NC2CCOCC2)c1` (stereo not given), the “Percent Effect” value falls from 1.513% to -0.7823%.

First: COc1cccc(C2CCN(c3ccc4cc[nH]c4n3)C2)c1OC (stereo not given)
Second: COc1ccc(OC)c(C2CCN(c3ccc4cc[nH]c4n3)C2)c1 (stereo not given)
The “Percent Effect” value of the first is lower: 36.99% for the first, 103.8% for the second.

Going from `COc1ccccc1C1CCN(c2ccc3cc[nH]c3n2)CC1` to `Cc1ccc(C(=O)Nc2ccc(N3CCC(O)CC3)c(C#N)c2)s1`, the “Percent Effect” value rises from -1.592% to 25.13%.

Going from `CS(=O)(=O)N1C[C@H]2CC[C@@H]1CN(Cc1ccncc1)C2` to `CC(C)c1cc(NC(=O)CN2CCCC2Cn2cccn2)on1` (stereo not given), the “Percent Effect” value falls from -0.4425% to -10.53%.

Compared with `N#Cc1cc(NC(=O)c2ccsc2)ccc1N1CCC(O)CC1`, `Cc1ccsc1C(=O)Nc1ccc(N2CCC(O)CC2)c(C#N)c1` is higher in “Percent Effect” value: 11.62% for the first, 75.65% for the second.

First: CC(C)c1cc(C(=O)NCC2CCCN(C(C)C)C2)n(C)n1.Cl (stereo not given)
Second: Cc1cc(C)n(CC2CCCN2CC(=O)Nc2cc(C(C)C)no2)n1 (stereo not given)
The “Percent Effect” value of the first is lower: -0.8268% for the first, 66.41% for the second.

First: CC(C)(C)c1cc(NC(=O)CN2CCCC2Cn2cncn2)on1 (stereo not given)
Second: CC(C)(C)c1cc(NC(=O)CN2CCCCC2Cn2cncn2)on1 (stereo not given)
The “Percent Effect” value of the first is higher: 2.377% for the first, -1.6% for the second.

Compared with `Cc1cnn(CC2CCCN2CC(=O)Nc2cc(C)no2)c1` (stereo not given), `Cc1cnn(CC2CCCN2CC(=O)Nc2cc(C(C)C)no2)c1` (stereo not given) is higher in “Percent Effect” value: 35.93% for the first, 98.13% for the second.

Going from `Cc1cnn(CC2CCCN2CC(=O)Nc2cc(C(C)(C)C)no2)c1` (stereo not given) to `CC(C)(C)c1cc(NC(=O)CN2CCCC2Cn2cccn2)on1` (stereo not given), the “Percent Effect” value rises from 73.93% to 77.39%.

Compared with `Cc1cnn(CC2CCCN2CC(=O)Nc2cc(C)on2)c1` (stereo not given), `CC(C)c1cc(NC(=O)CN2CCCC2Cn2cncn2)on1` (stereo not given) is higher in “Percent Effect” value: -31.38% for the first, -8.042% for the second.
